Source: PubChem BioAssay
Shown are actives, neighbours in structure and some others; about 1.6% of the full set was active somewhere.
UBC9 SUMO inh: SUMOylation inhibition; HTRF SUMOylation assay, SAE1/SAE2 + UBC9, in vitro; inhibition, % at 35 µM; hit rate 0.36% among 290,000; in the data active = inhibition above about 50%, passing the limit was not always enough
Target sequence (P63279 whole entry, looked up): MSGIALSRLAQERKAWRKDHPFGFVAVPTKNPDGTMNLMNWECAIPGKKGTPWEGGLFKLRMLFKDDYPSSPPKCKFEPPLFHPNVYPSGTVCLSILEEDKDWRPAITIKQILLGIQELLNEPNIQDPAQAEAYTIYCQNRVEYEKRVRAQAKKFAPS
NSD2 HMT inh: NSD2 (human) methyltransferase inhibition | O96028 | NSD2 peptide methylation, AlphaScreen, 120 min | inhibition, % at 12.5 µM | hit rate 0.54% among 310,000; in the data active = inhibition above about 50%
SIRT5 block: inhibitors of human sirtuin-5 desuccinylase. inhibition, % at 15 µM. Purified SirT5, succinyl-peptide AMC, trypsin-coupled fluorescence. hit rate 1.1% among 330,000. Q9NXA8; in the data active = inhibition above about 15%
Casp6 inh: blocks human caspase-6 cleavage activity. AID 686996. purified caspase-6, Z-VEID-R110 cleavage fluorescence. hit rate 0.53% among 350,000. inhibition, % at 12.5 µM. P55212;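 active = mean inhibition across replicates at least about 35%, with every replicate also reaching that limit, limit read from the data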
Target sequence (P55212 24-179 limits assumed): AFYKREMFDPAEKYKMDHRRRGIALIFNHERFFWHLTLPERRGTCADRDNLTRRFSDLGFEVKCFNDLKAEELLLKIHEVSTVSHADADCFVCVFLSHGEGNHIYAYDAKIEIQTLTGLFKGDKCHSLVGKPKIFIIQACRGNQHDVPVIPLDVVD
Target sequence (P55212 194-293 limits assumed): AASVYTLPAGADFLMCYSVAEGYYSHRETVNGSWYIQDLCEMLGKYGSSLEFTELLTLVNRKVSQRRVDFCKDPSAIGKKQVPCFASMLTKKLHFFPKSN
CASP1 counter: selectivity counter-screen: inhibitors of human caspase-1 | purified caspase-1, Z-YVAD-R110 cleavage fluorescence | 100 tested, under 10 active | activity change, negative = inhibition, % at 35 µM | AID 743289 | shares compounds with Casp6 inh;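 active = compounds lowering fluorescence whose fitted half-maximal concentration is no more than twice their top tested dose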
Alpha artifact: AlphaScreen assay artifact in NSD2 counter-screen; shares compounds with NSD2 HMT inh; AlphaScreen artifact counterscreen, preloaded methylated H4 peptide; AC35, µM (top dose mostly 10 µM); hit rate 9.4% among 1,500; AID 1053174; call rule not given here
Of the large screens only hits and unclear results are named; the others gave an inactive call (follow-up assays come after a bar, where shown).

COC(=O)[C@@H]1[C@@H](CO)[C@@H]2Cn3c(ccc(C4=CCCC4)c3=O)[C@H]1N2CC1CCCC1	none (no result: UBC9 SUMO inh, NSD2 HMT inh)
Cc1ccc(N2C(=O)NC(=O)/C(=C/c3cnn(-c4ccc(C)cc4)c3)C2=O)cc1	NSD2 HMT inh 51 (no result: SIRT5 block, Casp6 inh) | Alpha artifact inactive
O=C(Cc1ccccc1)N1C[C@@H]2[C@H](c3ccccc31)[C@H](CO)N2Cc1ccccc1	none (no result: UBC9 SUMO inh, NSD2 HMT inh)
CCc1ccc(N2C(=O)NC(=O)/C(=C\C=C\c3ccco3)C2=O)cc1	NSD2 HMT inh 54, Casp6 inh 54 | Alpha artifact inactive
O=c1c2ccccc2nc(/C=C/c2ccc([N+](=O)[O-])o2)n1-c1ccc(O)cc1	none
CN1C(=O)/C(=C\c2ccc(Br)s2)C(=O)NC1=S	none
COCCCNC(=O)c1c(NC(=O)c2ccccc2Cl)n(Cc2ccccc2)c2nc3ccccc3nc12	none (no result: SIRT5 block, Casp6 inh)
COC(=O)[C@H]1[C@H](CO)[C@H]2Cn3c(ccc(C4=CCCCC4)c3=O)[C@@H]1N2Cc1ccccc1OC	none (no result: UBC9 SUMO inh, NSD2 HMT inh)
C/C=C/c1ccc(C2[C@@H]3CN(Cc4cocn4)C[C@H]2N3)cc1 (some centres not stated)	none (no result: UBC9 SUMO inh, NSD2 HMT inh)
O=C1NC(=O)N(Cc2ccccc2)C(=O)/C1=C\c1ccco1	SIRT5 block 25, Casp6 inh 63
CN1[C@@H]2CNc3ccccc3[C@@H]2[C@@H]1CO	none (no result: UBC9 SUMO inh, NSD2 HMT inh)
COc1ccc(N2C(=O)/C(=C/c3ccc(C)o3)C(=O)NC2=S)c(OC)c1	Casp6 inh 38
CN1CCc2cc3c(c4c2C1Cc1ccccc1-4)OCO3 (configuration not stated)	Casp6 inh 84 | CASP1 counter inactive
O=C1NC(=O)N(c2ccccc2)C(=O)/C1=C\c1ccc([N+](=O)[O-])o1	none (no result: NSD2 HMT inh, SIRT5 block, Casp6 inh)
COc1ccc(N2C(=O)/C(=C/c3ccc(OC)c(OC)c3)C(=O)NC2=S)cc1	none
Cc1cc(C)cc(N2C(=O)NC(=O)/C(=C\C=C\c3ccco3)C2=O)c1	NSD2 HMT inh 72 | Alpha artifact inactive
O=C1NC(=O)N(Cc2ccco2)C(=O)/C1=C/c1cccn1CCOc1ccccc1Cl	UBC9 SUMO inh 66, Casp6 inh 58 (no result: SIRT5 block)
O=C(Cc1ccccc1)N1CCCCN2[C@@H](CO)[C@H](c3ccc(C#Cc4ccccc4)cc3)[C@@H]2C1	none (no result: UBC9 SUMO inh, NSD2 HMT inh)
C/C=C/c1ccc([C@@H]2[C@H](CO)N3CCCCN(C(=O)Cc4ccncc4)C[C@@H]23)cc1	none (no result: UBC9 SUMO inh, NSD2 HMT inh)
CN1C(=O)NC(=O)/C(=C\c2ccc([N+](=O)[O-])o2)C1=O	NSD2 HMT inh active (no result: SIRT5 block, Casp6 inh)
CCOc1ccc(N2C(=O)/C(=C/c3ccco3)C(=O)NC2=S)cc1	none (no result: NSD2 HMT inh, SIRT5 block, Casp6 inh)
COC(=O)[C@H]1[C@H](CO)[C@H]2Cn3c(ccc(C4=CCCCC4)c3=O)[C@@H]1N2C(=O)CC1CC1	none (no result: UBC9 SUMO inh, NSD2 HMT inh)
CN1CCc2cc(O)cc3c2[C@H]1Cc1ccc(O)c(O)c1-3	none (no result: UBC9 SUMO inh, NSD2 HMT inh)
Cn1c(O)c(/C=C/C=Nc2ccccc2)c(=O)n(C)c1=S	NSD2 HMT inh 55 (no result: SIRT5 block, Casp6 inh) | Alpha artifact inactive
CCCNC(=O)N1[C@@H]2c3ccc(-c4cccc(C(=O)N(C)C)c4)c(=O)n3C[C@H]1[C@H](CO)[C@H]2C(=O)O	none (no result: UBC9 SUMO inh, NSD2 HMT inh)
CCCNC(=O)N1[C@@H]2Cn3c(ccc(-c4ccccc4OC)c3=O)[C@H]1[C@@H](C(=O)O)[C@@H]2CO	none (no result: UBC9 SUMO inh, NSD2 HMT inh)
CCNC(=S)NCCC1=c2ccccc2=N/C1=C\c1c(O)n(C)c(=O)n(C)c1=O	NSD2 HMT inh 55 | Alpha artifact inactive
O=C1NC(=S)NC(=O)C1=Cc1ccc(Br)s1	NSD2 HMT inh 52, SIRT5 block 24 | Alpha artifact inactive
N#CC1=C(N)Oc2c(c(=O)oc3ccccc23)C1c1ccc([N+](=O)[O-])o1 (configuration not stated)	Casp6 inh 40
O=C(Cc1cccnc1)N1CCCCN2[C@H](C1)[C@H](c1ccc(/C=C/c3ccccc3)cc1)[C@@H]2CO	none (no result: UBC9 SUMO inh, NSD2 HMT inh)
COC(=O)[C@@H]1[C@@H](C(=O)OC)C2(c3ccccc3-c3ccccc32)N(c2ccc(Cl)cc2)N1C#N	SIRT5 block 17
Cc1cccc(N2C(=O)/C(=C/c3ccc(N4CCN(C)CC4)o3)C(=O)NC2=S)c1C	NSD2 HMT inh 51
Cc1cccc(-n2c(/C=C/c3ccc([N+](=O)[O-])o3)nc3ccccc3c2=O)c1	SIRT5 block 18
CC(C)(C)C(=O)c1cn(CC(=O)NCc2ccco2)c2ccccc12	SIRT5 block 17
Cc1ccccc1N1C(=O)/C(=C/c2ccco2)C(=O)NC1=S	UBC9 SUMO inh 97 (no result: NSD2 HMT inh, SIRT5 block, Casp6 inh)
COc1ccc(CN2C(=O)NC(=O)/C(=C/c3cc(OC)c(OC)c(OC)c3)C2=O)cc1	none
CSc1ncc(/C=C2/C(=O)NC(=O)N(c3ccc(C)cc3)C2=O)cn1	none
COc1cc(/C=C/c2nc3ccccc3c(=O)n2-c2cccc(O)c2)ccc1O	UBC9 SUMO inh 51
COC(=O)[C@@H]1[C@@H](CO)[C@@H]2Cn3c(ccc(/C=C/c4ccccc4)c3=O)[C@H]1N2C(=O)C1CCC1	none (no result: UBC9 SUMO inh, NSD2 HMT inh)
CC[C@H]1C=C(C(=O)N[C@@]2(C(=O)O)C[C@H]2CC)[C@H]2CCC(=O)[C@H]2C1	none (no result: UBC9 SUMO inh, NSD2 HMT inh)
Cn1c(O)c(/C=C2\C=Nc3ccc(Br)cc32)c(=O)n(C)c1=O	none
CN1CCN(c2ncnc3c2cnn3C)CC1	NSD2 HMT inh 76 | Alpha artifact inactive
O=C(Cc1ccccn1)N1CCCCN2[C@H](C1)[C@@H](c1ccc(-c3ccccc3)cc1)[C@@H]2CO	none (no result: UBC9 SUMO inh, NSD2 HMT inh)
COC(=O)[C@@H]1[C@@H](CO)[C@@H]2Cn3c(ccc(-c4cccc(F)c4)c3=O)[C@H]1N2Cc1ccccc1	none (no result: UBC9 SUMO inh, NSD2 HMT inh)
Cn1cccc1/C=C1\C(=O)NC(=O)N(Cc2ccccc2)C1=O	none
COc1ccc(-c2ccc([C@@H]3[C@@H](CO)N4CCCCN(C(=O)Cc5ccncc5)C[C@@H]34)cc2)cc1	none (no result: UBC9 SUMO inh, NSD2 HMT inh)
CCN1C[C@]2(CO)CC[C@H](OC)[C@@]34C2[C@H](OC)[C@@](O)(C13)[C@@]1(O)C[C@H](OC)[C@H]2C[C@@H]4[C@@H]1[C@H]2OC	NSD2 HMT inh 57, SIRT5 block 24 | Alpha artifact inactive
Cc1ccc(N2C(=O)NC(=O)/C(=C/c3ccoc3)C2=O)cc1	UBC9 SUMO inh 56, NSD2 HMT inh 90, SIRT5 block 18, Casp6 inh 85 | Alpha artifact inactive
COC(=O)[C@@H]1[C@@H](CO)[C@@H]2Cn3c(ccc(-c4ccc(F)cc4)c3=O)[C@H]1N2Cc1cccnc1	none (no result: UBC9 SUMO inh, NSD2 HMT inh)
O=C1NC(=O)C(=Cc2ccc(SC3CCCCC3)o2)C(=O)N1	NSD2 HMT inh 62, Casp6 inh 67 | Alpha artifact inactive
CC(Cc1ccc(O)cc1)NCC(O)c1ccc(O)c(O)c1 (configuration not stated)	NSD2 HMT inh 126, Casp6 inh 73 (no result: UBC9 SUMO inh) | CASP1 counter inactive
Cc1cc(/C=C2\C(=O)NC(=O)N(c3ccccc3F)C2=O)c(C)n1-c1cc(C(=O)O)cc(C(=O)O)c1	NSD2 HMT inh 62 | Alpha artifact inactive
NN=C1C(Cl)=C(Cl)C(Cl)=C1Cl	Casp6 inh 97 (no result: UBC9 SUMO inh)
O=C(Cn1cc(C(=O)c2ccccc2F)c2ccccc21)NCc1ccco1	none (no result: SIRT5 block, Casp6 inh)
